Consider 32 molecules from PubChem BioAssay AID651863 (Broad Institute, 2012).

Measured potencies and affinities stand elsewhere. Unmarked numbers belong to inactive results. Activity calls are given as the source filed them.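 The calls were made as follows: active = compounds whose fitted half-maximal cell-killing dose is at most twice the top tested dose; inconclusive = flat curve with 30 to 70 percent signal loss, or poor fit; inactive = the rest.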

The assay can be described thus: kidney cell line viability loss – HEK293T, luminescence plate reader, powder samples, set 4, cytotoxicity control, dose response (AID 651863). As to conditions: CellTiter-Glo ATP luminescence, 48 h; series mostly up to 26 µM; activity change, negative = cytotoxicity: at the top concentration. A general note: ATP-based viability assays read luminescence as a measure of living cells.
With `COc1ccccc1CCNC(=O)[C@@H]1c2ccccc2CCN1C(=O)C1CCCCC1C(=O)O` (some centres not stated), the call was inactive. For `NC(=O)c1ccccc1C(=O)NC[C@@H]1c2ccccc2CCN1C(=O)[C@@H]1CCCC[C@@H]1C(=O)O`, the “activity change, negative = cytotoxicity” value is 0.45%. The same measure, in the same setting: the same measure for `Cc1cc(C)c(S(=O)(=O)Nc2nc(C(C(=O)OC(C)C)C(=O)C(F)(F)F)nc3ccccc23)c(C)c1` (configuration not stated): 7.01%; for `O=C(O)CCC(=O)N1CCc2ccccc2C1CN1C(=O)c2ccccc2C1=O` (configuration not stated): 9.32%. On the same count and under the same terms, as for `O=C(O)C1CCCCC1C(=O)N1CCc2ccccc2C1c1ccccc1` (configuration not stated), the figure is -4.71%; as for `CCOC(=O)Cc1nc(NS(=O)(=O)c2c(C)cc(C)cc2C)c2ccccc2n1`, 11.4%. On the same count and under the same terms, as for `Cc1ccc(S(=O)(=O)NC[C@@H]2c3ccccc3CCN2C(=O)[C@@H]2CCCC[C@@H]2C(=O)O)c(C)c1`, the figure is -3.6%.

`O=C(O)[C@H]1CCCC[C@H]1C(=O)N1CCC2=C(CCCC2)C1CN1C(=O)c2ccccc2C1=O` (some centres not stated): the call was inactive.

As to `O=S(=O)(Nc1nc(NCC2CCCCC2)nc2ccccc12)c1ccccc1`, the “activity change, negative = cytotoxicity” value is 14.8%. For `NC(=O)[C@H]1CCCC[C@H]1C(=O)N1CCc2ccccc2[C@H]1CN1C(=O)c2ccccc2C1=O`, the “activity change, negative = cytotoxicity” value was 2.88%. Still for that read-out and setting: the same measure for `O=C(O)/C=C\C(=O)N1CCc2ccccc2C1CN1C(=O)c2ccccc2C1=O` (configuration not stated): 13.3%; for `O=C(O)[C@@H]1CCCN1C(=O)N1CCc2ccccc2[C@H]1CN1C(=O)c2ccccc2C1=O`: 10.4%. Same read-out and setting: as for `CC(C)CNc1nc(NS(=O)(=O)c2ccccc2)c2ccccc2n1`, the figure is 11.1%; as for `O=C(O)C1CCCCC1C(=O)N1CCc2ccccc2C1CN1C(=O)Cc2ccccc2C1=O` (configuration not stated), -9.79%. Still for that read-out and setting: the same measure for `O=C1c2ccccc2C(=O)N1CC1c2ccccc2CCN1C(=O)Cc1ccccc1` (configuration not stated): 0.765% [at 6 µM].

For `COC(=O)CNc1nc(NS(=O)(=O)c2c(C)cc(C)cc2C)c2ccccc2n1`, the “activity change, negative = cytotoxicity” value was 6.41%. As to `O=C(O)C1CCCCC1C(=O)Nc1ccccc1CN1C(=O)c2ccccc2C1=O` (configuration not stated), the “activity change, negative = cytotoxicity” value was -0.574%. Still for that read-out and setting: the same measure for `O=C(NC[C@@H]1c2ccccc2CCN1C(=O)[C@@H]1CCCC[C@@H]1C(=O)O)c1ccc(CN2CCOCC2)cc1`: 21.5%; for `O=C(O)Cc1ccccc1C(=O)N1CCc2ccccc2[C@H]1CN1C(=O)c2ccccc2C1=O`: 2.94%. Same read-out and setting: as for `O=C(NC[C@@H]1c2ccccc2CCN1C(=O)[C@@H]1CCCC[C@@H]1C(=O)O)c1ccccc1`, the figure is 6.54%. As to `O=C(NCCc1ccccc1)c1ccccc1C(=O)NC[C@@H]1c2ccccc2CCN1C(=O)C1CCCCC1C(=O)O` (some centres not stated), the “activity change, negative = cytotoxicity” value was -7.39%. Same read-out and setting: as for `O=C(O)CC(=O)N1CCc2ccccc2C1CN1C(=O)c2ccccc2C1=O` (configuration not stated), the figure is -4.51%. Same read-out and setting: the same measure for `O=C(O)[C@H]1CCCC[C@H]1C(=O)N1CCc2ccccc2[C@H]1CNS(=O)(=O)c1ccc([N+](=O)[O-])cc1`: 17.8%.

With `O=C(NC[C@@H]1c2ccccc2CCN1C(=O)[C@@H]1CCCC[C@@H]1C(=O)O)c1ccc(CCl)cc1`, the “activity change, negative = cytotoxicity” value was 30%. For the molecule `O=C1c2ccccc2C(=O)N1C[C@@H]1c2ccccc2CCN1C(=O)OCc1ccccc1`, the “activity change, negative = cytotoxicity” value was -10.3%.

Turning to `Cc1cc(C)c(S(=O)(=O)Nc2cc(C(C(=O)OC(C)C)C(=O)C(F)(F)F)c(O)c3ccccc23)c(C)c1` (configuration not stated), the “activity change, negative = cytotoxicity” value was -5.11%. Still for that read-out and setting: the same measure for `CCOC(=O)C(C(=O)OCC)c1nc(NS(=O)(=O)c2c(C)cc(C)cc2C)c2ccccc2n1`: 13.7%; for `O=C(O)C1CCCCC1C(=O)N1CCc2ccccc2[C@H]1C(=O)NCCc1ccccc1` (some centres not stated): 0.206%; for `O=C(O)[C@H]1CCCC[C@H]1C(=O)N1CCc2ccccc2C1` (racemic): 24.1%.

As to `Cc1ccc(S(=O)(=O)NC(=O)[C@@H]2c3ccccc3CCN2C(=O)[C@@H]2CCCC[C@@H]2C(=O)O)cc1`, the result was inactive.

Regarding `O=C(O)[C@H]1CCCC[C@H]1C(=O)N1CCc2ccccc2[C@H]1CNc1nc(Cl)nc2ccccc12`, the “activity change, negative = cytotoxicity” value was -3.45%. Still for that read-out and setting: the same measure for `Cc1ccc(S(=O)(=O)Nc2cc(C(C(=O)OC(C)C)C(=O)C(F)(F)F)c(O)c3ccccc23)cc1` (configuration not stated): -0.097%.
